Out of some 220,000 compounds screened, about 910 (0.41%) were called active.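 How the source made its calls: active means primary inhibition above the hit cutoff, then over 50% inhibition at one or more dose response concentrations (cut at about 23% in these data, passing the limit was not always enough); inconclusive means conflicting primary data, or primary hits not chosen for dose response; inactive means low primary inhibition, or under 50% at every dose.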 Only a selection was taken, and actives are over-represented in it overall. Measured potencies and affinities stand elsewhere.
target: Aminopeptidase N (Plasmodium falciparum (isolate 3D7)) (UniProt O96935); test: P. falciparum M1AAP inhibitors, biochemical, fluorogenic H-Leu-NHMec substrate, 1536-well (AID 1445); conditions: recombinant M1AAP, H-Leu-NHMec fluorogenic kinetic assay; at 30 µM, stronger effect = higher value unless noted;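 further: plate controls were DMSO full reaction for no effect and no enzyme background for full effect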
Sequence (O96935 whole entry, looked up): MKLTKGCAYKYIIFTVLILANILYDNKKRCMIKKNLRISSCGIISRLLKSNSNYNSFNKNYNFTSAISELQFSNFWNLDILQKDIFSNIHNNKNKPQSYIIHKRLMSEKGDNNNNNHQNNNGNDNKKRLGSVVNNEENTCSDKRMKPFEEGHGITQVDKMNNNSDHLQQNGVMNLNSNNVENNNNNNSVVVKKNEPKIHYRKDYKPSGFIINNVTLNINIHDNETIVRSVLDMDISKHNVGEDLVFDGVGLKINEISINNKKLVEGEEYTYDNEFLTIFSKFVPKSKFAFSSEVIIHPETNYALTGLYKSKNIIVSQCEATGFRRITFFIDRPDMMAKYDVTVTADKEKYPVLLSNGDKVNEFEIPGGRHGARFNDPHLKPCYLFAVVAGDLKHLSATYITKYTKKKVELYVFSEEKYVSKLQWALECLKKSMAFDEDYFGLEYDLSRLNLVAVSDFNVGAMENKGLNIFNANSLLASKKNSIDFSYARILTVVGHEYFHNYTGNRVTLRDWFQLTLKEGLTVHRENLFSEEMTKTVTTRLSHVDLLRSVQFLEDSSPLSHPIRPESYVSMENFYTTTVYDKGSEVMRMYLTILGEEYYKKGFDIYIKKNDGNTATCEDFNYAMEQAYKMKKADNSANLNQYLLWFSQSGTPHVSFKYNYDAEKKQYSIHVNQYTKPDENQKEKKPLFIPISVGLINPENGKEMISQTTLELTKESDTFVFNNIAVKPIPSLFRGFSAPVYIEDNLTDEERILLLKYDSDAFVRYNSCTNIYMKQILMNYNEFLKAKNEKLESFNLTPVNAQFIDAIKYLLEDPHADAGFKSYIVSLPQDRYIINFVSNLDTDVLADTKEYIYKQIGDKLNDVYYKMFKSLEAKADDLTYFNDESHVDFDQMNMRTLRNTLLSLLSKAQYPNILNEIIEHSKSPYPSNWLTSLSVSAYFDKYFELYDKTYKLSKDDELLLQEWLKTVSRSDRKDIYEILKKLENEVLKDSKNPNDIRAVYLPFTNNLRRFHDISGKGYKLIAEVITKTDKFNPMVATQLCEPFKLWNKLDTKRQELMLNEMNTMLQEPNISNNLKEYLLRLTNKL

inhibition, inactive:
CC(C)(C)NC(=O)NC(=O)CN1CCN(c2cccc(Cl)c2)CC1 -0.55%
Cc1sc2ncnc(SCc3ccc(C(=O)O)cc3)c2c1C 8.46%
CCC(=O)Nc1ccc(S(=O)(=O)Nc2cc(C)on2)cc1 -4.75%
CCC(=O)NC(=S)Nc1c(C)cc(Br)cc1C 0.48%
COc1ccc2ccccc2c1/C=N/O 6.62%
COc1ccc(S(=O)(=O)Nc2cc([N+](=O)[O-])ccc2OC)cc1 14.5%
CC(=O)Nc1ccc(S(=O)(=O)Nc2nc3ccccc3nc2Nc2ccc(S(N)(=O)=O)cc2)cc1 19.6%
COc1ccc(NS(=O)(=O)c2cccc(-c3nnc4n3CCCCC4)c2)cc1 20%
O=C(CCC1CCCC1)N1CCN(C(=O)COc2ccccc2)CC1 21.1%
COc1ccc(NC(=O)c2ccc(S(=O)(=O)N(C)C)cc2)cc1OC -1.14%
COc1ccc2cc3cc(C(=O)NCCN4CCN(c5ccccc5F)CC4)oc3nc2c1 -0.03%
CC(C)(C)NC(=O)C(c1ccncc1)N(Cc1cccs1)C(=O)c1csnn1 (centres undefined) -14%
COC(=O)c1c(NC(=O)COC(=O)c2ccccc2O)sc2c1CCCCC2 2.42%
CCCN(CC1CC1)C(=S)NC(=O)C1CC1 3.89%
CCOc1ccc(S(=O)(=O)N(CC(=O)N/N=C/c2ccc(-c3ccc([N+](=O)[O-])cc3)o2)c2ccccc2)cc1 15.9%
O=C(O)CC1=C(Nc2ccccc2)C(=O)N(c2ccccc2)C1c1ccc(F)cc1 (centres undefined) -3.54%
O=C(c1ccco1)N1CCN(C(c2ccccc2Cl)c2nnnn2Cc2cccs2)CC1 (centres undefined) 1.56%
Cc1cccc(NC(=O)CN2C(=O)S/C(=C\c3ccc(O)c([N+](=O)[O-])c3)C2=O)c1 22.4%
O=C(c1cnn(-c2ccccc2)c1-n1cccc1)N1CCN(C2CCCCC2)CC1 2.13%
O=C(NN1C(=O)c2ccccc2NC1c1ccoc1)c1ccc([N+](=O)[O-])cc1 (centres undefined) 4.32%
COc1ccccc1-c1c(C)oc2c(CN3CCN(C)CC3)c(O)ccc2c1=O 8.67%
Cc1c(C)c2cc(Cl)c(O)c(CN3CCCCC3)c2oc1=O 36%
CCOC(=O)c1cc(-c2cccc([N+](=O)[O-])c2)n[nH]1 0.83%
CCOc1cc(/C=N\NC(=O)c2ccc(C)nc2)cc([N+](=O)[O-])c1O 19.1%
COc1ccc(N2CSC3=C(C#N)C(c4cccs4)CC(=O)N3C2)cc1 (centres undefined) 31.7%
Cc1cc(C)cc(-n2cccc2/C=C2/C(=N)N3C(=NC2=O)SN=C3S(C)(=O)=O)c1 18.4%
CCOc1cc(OCC)nc(S(C)(=O)=O)n1 2.35%
CCc1nnc(NS(=O)(=O)c2ccc(NC(=S)NC(=O)c3ccc(Br)cc3)cc2)s1 21.6%
CCc1nnc(N/N=C/c2c(Cl)cccc2Cl)n1N 1.62%
COc1cccc2c(=O)c3cccc(N)c3[nH]c12 17.7%
Cn1cnc2c(N/N=C/c3cccs3)ncnc21 7.29%
CCOc1cccc(C(=O)NC(=S)Nc2cccnc2)c1 6.93%
Cc1cc(NC(=O)CSc2nnc(-c3ccncc3)n2-c2ccccc2)no1 10.6%
CCC(c1nnnn1Cc1ccco1)N(Cc1cc2cc(OC)ccc2[nH]c1=O)C1CCCCC1 (centres undefined) 14.1%
COC(=O)N/N=C\c1ccc(OC(=O)c2ccco2)cc1 5.66%
CCOC(=O)COc1cc2oc(=O)cc(C)c2cc1[N+](=O)[O-] 1.36%
Nc1cc(=O)[nH]c(SCC(=O)Nc2ccccc2-c2ccccc2)n1 2.73%
CCCCn1c(SCC(=O)Nc2cc(C)on2)nc2ccsc2c1=O 0.46%
Cc1ccc(C(=O)N2CCN(S(=O)(=O)c3ccccc3)CC2)cc1 1.63%
CC1CN(Cc2c(O)ccc3c2oc(=O)c2ccccc23)CC(C)O1 (centres undefined) 4.75%
Cc1cccc(NC(=O)CN2C(=O)COc3ccc(Cl)cc32)c1C 0.78%
CC(=O)Nc1ccc(OCC(O)Cn2c(CO)nc3ccccc32)cc1 (centres undefined) 6.49%
COc1ccc(C(=O)NCCCN2CCOCC2)cc1S(=O)(=O)N1CCCc2ccccc21 -1.32%
CCc1cc(=O)oc2c(CN3CCCC3)c(O)c(Cl)cc12 18.3%
COc1cccc(NC(=O)C(Sc2nnc(-c3ccncc3)n2-c2ccc(Cl)cc2)c2ccccc2)c1 (centres undefined) -1.95%
O=C(Nc1ccc(F)cc1F)c1ccccc1-c1ccccc1 -1.46%
COc1ccc(NC(=O)C2OC3OC(C)(C)OC3C3OC(C)(C)OC23)cc1 (centres undefined) 6.98%
CC(C)CCNC(=O)C(c1ccco1)N(CCCO)C(=O)Cn1nnc(-c2ccc(F)cc2)n1 (centres undefined) 2.71%
O=C(Nn1cc(C(=O)Nc2ccc(F)cc2F)c2ccccc2c1=O)c1cnccn1 5.45%
CCn1c(CSc2nc3ccccc3s2)nnc1SCC(=O)c1ccc(O)cc1O 6.78%
O=C(COC(=O)c1ccc(NS(=O)(=O)c2cccs2)cc1O)Nc1nc2ccccc2s1 8.12%
COc1ccc(S(=O)(=O)n2nc(OC(=O)c3cccs3)cc2NC(=O)c2cccs2)cc1 3.59%
Cc1cccc(C)c1OCc1nc2ccccc2c(=O)n1/N=C/c1c[nH]c2ccccc12 5.57%
O=C(O)c1ccc(-c2ncc[nH]2)cc1 2.64%
CC(=O)N1CCN(c2ccc([N+](=O)[O-])cc2)CC1 3.7%
COc1ccc(/C=C/C(=O)NC(=S)NNC(=O)c2cccnc2)cc1 -8.48%
CC(/C=C1\SC(=S)N(NC(=O)c2cccc(O)c2)C1=O)=C\c1ccccc1 -3.91%
N#Cc1c(-c2ccccc2)nc(SCC(=O)Nc2nnc(C(F)(F)F)s2)[nH]c1=O 17.8%
O=C(NC(Cc1ccccc1)C(=O)O)c1ccc(S(=O)(=O)N2CCOCC2)cc1 (centres undefined) -4.36%
CC(NC(=O)CN(C1CCCCC1)S(C)(=O)=O)c1ccccc1 (centres undefined) 2.9%
CSc1cc(-c2ccccc2)n(C)c(=O)c1C#N 3.47%
O=C(O)Cn1cc(/C=N/NC(=O)c2cc3cc(Br)ccc3o2)c2ccccc21 18.5%
COc1ccccc1N1CCN(C(=O)CSc2ccccc2)CC1 -1.68%
COc1cc(/C=N/NC(=O)C2c3ccccc3Oc3ccccc32)ccc1O 3.49%
CCc1ccc2nc(N=C(N)N)nc(C)c2c1 5.85%
O=C(c1cnc2n(c1=O)CCS2)N(c1ccccc1)C1CCCCC1 3.16%
CCCn1cc(S(=O)(=O)CC(=O)N2CCc3ccccc32)c2ccccc21 -2.1%
Cc1oc2c(cc(NS(=O)(=O)c3cccs3)c3ccccc32)c1C(=O)OC(C)C 3.76%
Cc1ccc(CNC(=O)CCNS(=O)(=O)c2ccc(C)cc2)cc1 9.63%
O=C(Nn1c(Cc2ccccc2)nc2ccccc2c1=O)c1c(O)c2cccc3c2n(c1=O)CCC3 -0.5%
COc1cccc(Cn2nnc(C(=O)NCc3ccc(F)cc3)c2N)c1 -3.49%
CN1CCN(c2ccc(NC(=O)c3ccccc3Br)cc2)CC1 3.56%
CCOC(=O)NNS(=O)(=O)c1cc(Br)ccc1Br -1.42%
CCOc1ccc(Br)cc1S(=O)(=O)Nc1ccc(NC(=O)c2ccccc2C)cc1 7.33%
CCC(=O)N1N=C(c2c(-c3ccccc3)c3cc(Cl)ccc3[nH]c2=O)CC1c1ccco1 (centres undefined) 22.1%
CCCc1cc(=O)oc2cc(OCC(=O)N(C)C)c(Cl)cc12 -0.86%
CCCCN1C(=O)C(O)=C(C(C)=O)C1c1ccccc1[N+](=O)[O-] (centres undefined) -0.46%
O=S(=O)(Nc1ccc(O)c(Sc2nc3ccccc3s2)c1)c1ccc(F)cc1 7.05%
CCCN(CCC)c1ncnc2c1cnn2-c1ccc(OC)cc1 2.75%
Oc1ccccc1N=Nc1nc(-c2ccccc2)c(-c2ccccc2)[nH]1 -7.75%
Nc1ccc(C(=O)OCC(=O)c2cccc([N+](=O)[O-])c2)cc1 -2.36%
CCCc1ccc(OCc2ccc(C(=O)O)o2)c(OC)c1 1.24%
O=C(CSc1nnc(-c2ccccc2)n1C1CCCCC1)Nc1ccc(S(=O)(=O)Nc2ccccn2)cc1 1.56%
O=C(NN1C(=O)/C(=C/c2cccs2)SC1=S)c1ccncc1 20.6%
Cc1cc(C(=O)COC(=O)c2ccc(N)c([N+](=O)[O-])c2)c(C)n1-c1ccc2c(c1)OCO2 4.88%
O=C(NCc1cccnc1)C(=O)NCC(c1ccco1)N1CCOCC1 (centres undefined) 11.1%
COc1cc(/C=C/C(=O)O)cc(S(=O)(=O)Nc2ccc(F)cc2)c1OC 5.47%
COc1cc(CNC(C)(C)C)cc(Br)c1OCc1cccs1 6.22%
Cc1ccc(S(=O)(=O)CCc2nnc(NC(=O)c3cccs3)s2)cc1 -1.23%
CCN1CC(CN(C)Cc2cn(-c3cccc(C)c3)nc2-c2cccc(F)c2)CC1=O (centres undefined) 0.42%
Cc1[nH]n(-c2ccccc2)c(=O)c1-c1ccc(Cl)cc1 17.9%
Cc1cc(NC(=O)c2ccc(N3CCCC3)c([N+](=O)[O-])c2)no1 -2.39%
Cc1ccc(S(=O)(=O)N2C(=O)/C(=C3\SC(=S)NC3=O)c3ccccc32)cc1 16.8%

inhibition, active:
CC(=NCc1ccncc1)C1=C(O)c2ccccc2C1=O 23.6%

Source: PubChem BioAssay AID1445 (SRMLSC, 2008)
